Measurements from PubChem BioAssay (NCATS).
Results filed as inconclusive are left out. Activity calls are given as the source filed them. Unless noted, calls follow the shape of the dose curve; as a rule, active = well fitted cell-killing curve with a large enough effect; inconclusive = small, poorly fitted or top-dose-only effect, or effect the other way; inactive = no such curve, though single readings can be large or run the other way.

Columns and labels:
[1] = Quantitative High-Throughput drug screen in 47 multiple myeloma cell lines against the NCATS MIPE library collection: KMS28PE_JCRB cell viability assay (AID 1918983); also: nearly all actives have a fitted effect of over 35% in size; also: potency is read from the fitted curve at half-maximal effect
Summary of the method: (§1)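 500 cells/well per myeloma line exposed to pinned MIPE 4.0 compounds for 48 h at 37 °C, 5% CO2. Viability read as ATP by CellTiter-Glo luminescence, normalised to DMSO-only (100%) and media-only (0%) wells.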

[2] = Quantitative High-Throughput drug screen in 47 multiple myeloma cell lines against the NCATS MIPE library collection: OCIMY5_PLB cell viability assay (AID 1918988); also: nearly all actives have a fitted effect of over 65% in size; also: potency is read from the fitted curve at half-maximal effect
Summary of the method: as §1

[3] = Quantitative High-Throughput drug screen in 47 multiple myeloma cell lines against the NCATS MIPE library collection: OPM1_PLB cell viability assay (AID 1918989); also: nearly all actives have a fitted effect of over 40% in size; also: potency is read from the fitted curve at half-maximal effect
Summary of the method: as §1

[4] = Quantitative High-Throughput drug screen in 47 multiple myeloma cell lines against the NCATS MIPE library collection: U266_ATCC cell viability assay (AID 1919864); also: nearly all actives have a fitted effect of over 35% in size; also: potency is read from the fitted curve at half-maximal effect
Summary of the method: as §1

[5] = Quantitative High-Throughput drug screen in 47 multiple myeloma cell lines against the NCATS MIPE library collection: XG6_PLB cell viability assay (AID 1919865); also: nearly all actives have a fitted effect of over 40% in size; also: potency is read from the fitted curve at half-maximal effect
Summary of the method: as §1

[6] = Quantitative High-Throughput drug screen in 47 multiple myeloma cell lines against the NCATS MIPE library collection: XG1_PLB cell viability assay (AID 1919866); also: nearly all actives have a fitted effect of over 35% in size; also: potency is read from the fitted curve at half-maximal effect
Summary of the method: as §1

[7] = Quantitative High-Throughput drug screen in 47 multiple myeloma cell lines against the NCATS MIPE library collection: VP6_DJ cell viability assay (AID 1919867); also: nearly all actives have a fitted effect of over 40% in size; also: potency is read from the fitted curve at half-maximal effect
Summary of the method: as §1

[8] = Quantitative High-Throughput drug screen in 47 multiple myeloma cell lines against the NCATS MIPE library collection: PE2_PLB cell viability assay (AID 1919869); also: nearly all actives have a fitted effect of over 35% in size; also: potency is read from the fitted curve at half-maximal effect
Summary of the method: as §1

[9] = Quantitative High-Throughput drug screen in 47 multiple myeloma cell lines against the NCATS MIPE library collection: PCM6_Riken cell viability assay (AID 1919870); also: nearly all actives have a fitted effect of over 30% in size; also: potency is read from the fitted curve at half-maximal effect
Summary of the method: as §1

[10] = Quantitative High-Throughput drug screen in 47 multiple myeloma cell lines against the NCATS MIPE library collection: RPMI8226_ATCC cell viability assay (AID 1919871); also: nearly all actives have a fitted effect of over 30% in size; also: potency is read from the fitted curve at half-maximal effect
Summary of the method: as §1

[11] = Quantitative High-Throughput drug screen in 47 multiple myeloma cell lines against the NCATS MIPE library collection: OPM2_DSMZ cell viability assay (AID 1919872); also: nearly all actives have a fitted effect of over 30% in size; also: potency is read from the fitted curve at half-maximal effect
Summary of the method: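 Luminescent ATP measurement with CellTiter-Glo gives viability, scaled between DMSO-only wells (100%) and media-only wells (0%). Cells, 500 per well, faced library compounds for 48 hours at 37C.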

[12] = Quantitative High-Throughput drug screen in 47 multiple myeloma cell lines against the NCATS MIPE library collection: KMS28BM_JCRB cell viability assay (AID 1919874); also: nearly all actives have a fitted effect of over 35% in size; also: potency is read from the fitted curve at half-maximal effect
Summary of the method: as §1

[13] = qHTS for identification of novel therapeutic agents for treatment of microphthalmiaassociated transcription factor (MiT) renal cell carcinoma (RCC) (AID 1963991); settings: CellTiter-Glo, 48 h, stronger effect = lower value
Summary of the method: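 Three TFE3-fusion RCC cell lines (UOK109, UOK124, UOK145), 500 cells/well, were exposed to the 1912-compound MIPE 4.0 library for 48 hours at 37 C. Viability was read by CellTiter-Glo luminescence, normalised to DMSO (100%) and empty wells (0%), with 11-concentration curve fits.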

[14] = Quantitative High-Throughput drug screen in 47 multiple myeloma cell lines against the NCATS MIPE library collection: SKMM1_PLB cell viability assay (AID 1919863); settings: SKMM1 myeloma viability, CellTiter-Glo ATP, 48 h; viability: stronger effect = lower value; also: nearly all actives have a fitted effect of over 35% in size; also: potency is read from the fitted curve at half-maximal effect
Summary of the method: as §1

[15] = Quantitative High-Throughput drug screen in 47 multiple myeloma cell lines against the NCATS MIPE library collection: KMS11_JCRBsus cell viability assay (AID 1919873); also: nearly all actives have a fitted effect of over 50% in size; also: potency is read from the fitted curve at half-maximal effect
Summary of the method: as §1

[16] = qHTS drug screen for cell cycle checkpoint inhibitors in PARPi-resistant BRCA-mutant ovarian cancer cell lines. (AID 1963452; calls by dose curve); settings: PEO1/OlaR viability, CellTiter-Glo luminescence, 96 h, stronger effect = lower value
Summary of the method: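 PEO1, PEO4 and PEO1/OlaR ovarian cancer cells, 600 per well, exposed 96 h at 37C to a dilution series. Viability read by CellTiter-Glo luminescence, normalized to DMSO and empty wells; activity summarized as Z-AUC.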

[17] = Quantitative High-Throughput drug screen in 47 multiple myeloma cell lines against the NCATS MIPE library collection: KMS34_JCRB cell viability assay (AID 1918985); also: nearly all actives have a fitted effect of over 40% in size; also: potency is read from the fitted curve at half-maximal effect
Summary of the method: as §1

[18] = Quantitative High-Throughput drug screen in 47 multiple myeloma cell lines against the NCATS MIPE library collection: UTMC2_PLB cell viability assay (AID 1919868); settings: CellTiter-Glo ATP luminescence, 48 h; viability (% of DMSO control): at 45.8 µM (top of the series) unless noted; also: nearly all actives have a fitted effect of over 55% in size; also: potency is read from the fitted curve at half-maximal effect
Summary of the method: as §1

[19] = Quantitative High-Throughput drug screen in 47 multiple myeloma cell lines against the NCATS MIPE library collection: OCIMY7_PLB cell viability assay (AID 1918987); also: potency is read from the fitted curve at half-maximal effect; nearly all actives have a fitted effect of over 65% in size
Summary of the method: as §1

[20] = TFE3-RCC UOK109 viability, measured here: UOK109 Z-AUC
[21] = TFE3-RCC viability, measured here: UOK124 Z-AUC
[22] = TFE3-RCC viability, measured here: UOK145 Z-AUC
[23] = measured here: PEO1 parental Z-AUC

CN(C)c1nc(Cc2ccc(NC(=O)c3ccc4ccccc4c3)cc2)nc(Cl)c1CC(=O)O
0.693: z-score [13, 21]
0.743: z-score [13, 20]
active: Potency [2] 1.66 µM
0.756: z-score [13, 22]
inactive: Potency [1] | Potency [3] | Potency [4] | Potency [5] | Potency [6] | Potency [7] | Potency [8] | Potency [9] | Potency [10] | Potency [11] | Potency [12]

COc1cc(C(=O)NS(=O)(=O)c2ccccc2C)ccc1Cc1cn(C)c2ccc(NC(=O)OC3CCCC3)cc12
1.16: Z-AUC [16, 23]
1.3: Z-AUC ([16]; measured here: PEO4 Z-AUC)
inactive: Z-AUC [16] 1.83
active: Potency [1] 23.5 µM | Potency [2] 18.7 µM | Potency [3] 7.43 µM | Potency [14] 18.7 µM | Potency [4] 18.7 µM | Potency [5] 14.8 µM | Potency [6] 11.8 µM | Potency [7] 16.6 µM | Potency [8] 13.2 µM | Potency [9] 13.2 µM | Potency [10] 20.9 µM | Potency [15] 7.43 µM | Potency [12] 16.6 µM

Nc1ccc(S(=O)(=O)Nc2ncccn2)cc1
0.624: z-score [13, 21]
-0.287: z-score [13, 20]
-0.336: z-score [13, 22]
inactive: Potency [1] | Potency [3] | viability [14] 155% | Potency [4] | Potency [5] | Potency [6] | Potency [7] | Potency [8] | Potency [11]

COc1c(N2C[C@@H]3CCCN[C@H]3C2)c(F)cc2c(=O)c(C(=O)O)cn(C3CC3)c12
1.15: Z-AUC ([16]; measured here: PEO4 Z-AUC)
inactive: Potency [1] | Potency [3] | Potency [4] | Potency [6] | Potency [8] | Potency [10] | Potency [15] | Potency [12] | Z-AUC [16] 0.687
0.58: Z-AUC [16, 23]
active: Potency [17] 9.35 µM | Potency [11] 6.62 µM

C[C@H]1C[C@@H]2[C@@H]([C@@H](O)C[C@@]3(C)[C@H]2CC[C@]3(O)C(=O)CO)[C@@]2(C)C=CC(=O)C=C12
0.208: z-score [13, 21]
0.15: z-score [13, 20]
0.428: z-score [13, 22]
active: Potency [15] 0.105 µM
inactive: Potency [1] | Potency [17] | Potency [5] | Potency [6] | Potency [8] | Potency [11] | Potency [12]

COc1cc(-c2nn(C3CCC(N4CCN(C(C)=O)CC4)CC3)c3ncnc(N)c23)ccc1NC(=O)c1cc2ccccc2n1C (stereo unspecified)
0.075: Z-AUC [16, 23]
active: Potency [1] 14.8 µM | Potency [17] 6.62 µM | Potency [2] 1.87 µM | Potency [14] 14.8 µM | Potency [5] 1.66 µM | Potency [6] 0.332 µM | Potency [7] 6.62 µM | Potency [8] 2.96 µM | Potency [10] 18.7 µM | Potency [15] 4.18 µM | Potency [12] 3.32 µM
-0.0545: Z-AUC ([16]; measured here: PEO4 Z-AUC)
inactive: Z-AUC [16] -1.39

CCCCN1CCC(CNC(=O)c2c3n(c4ccccc24)CCCO3)CC1
active: Potency [1] 23.5 µM | Potency [2] 3.32 µM | Potency [3] 23.5 µM | Potency [14] 16.6 µM | Potency [4] 4.69 µM | Potency [5] 0.833 µM | Potency [6] 0.743 µM | Potency [7] 10.5 µM | Potency [18] 9.35 µM | Potency [8] 11.8 µM | Potency [9] 3.32 µM | Potency [15] 13.2 µM

Cc1cn2cc(C(=O)N(C)CCO)cc(N[C@@H]3CCOc4cccc(C)c43)c2n1
1.61: Z-AUC ([16]; measured here: PEO4 Z-AUC)
1.4: Z-AUC [16, 23]
inactive: Potency [1] | Potency [17] | Potency [2] | Potency [5] | Potency [6] | Potency [18] | Potency [8] | Potency [10] | Potency [15] | Potency [12] | Z-AUC [16] 1.4

COc1ccc2c(OCc3nnc4ccc(-c5ccccc5)nn34)ccnc2c1
inactive: Potency [1] | Potency [17] | Potency [4] | Potency [6] | Potency [9] | Potency [10] | Potency [11] | Potency [15] | Potency [12] | Z-AUC [16] -0.0998
0.516: Z-AUC ([16]; measured here: PEO4 Z-AUC)
0.23: Z-AUC [16, 23]
active: Potency [5] 0.469 µM | Potency [8] 1.87 µM

COc1cc2ncn(-c3cc(OCc4ccccc4C(F)(F)F)c(C(N)=O)s3)c2cc1OC
inactive: Z-AUC [16] -1.24
-1.55: Z-AUC ([16]; measured here: PEO4 Z-AUC)
-0.678: Z-AUC [16, 23]
active: Potency [1] 16.6 µM | Potency [19] 0.332 µM | Potency [2] 1.32 µM | Potency [3] 0.743 µM | Potency [14] 0.166 µM | Potency [4] 18.7 µM | Potency [5] 1.66 µM | Potency [6] 0.209 µM | Potency [7] 18.7 µM | Potency [8] 18.7 µM | Potency [9] 5.9 µM | Potency [10] 5.26 µM | Potency [15] 0.296 µM | Potency [12] 0.526 µM

CC1COC2(CCN(c3nc(=O)c4cc(C(F)(F)F)cc([N+](=O)[O-])c4s3)CC2)O1 (stereo unspecified)
0.189: Z-AUC [16, 23]
0.808: z-score [13, 22]
0.131: z-score [13, 21]
inactive: Potency [1] | Potency [17] | Potency [3] | viability [14] 134% | Potency [4] | Potency [5] | Potency [6] | Potency [7] | Potency [8] | Potency [10] | Potency [11] | Potency [15] | Potency [12] | Z-AUC [16] 0.328
1.51: z-score [13, 20]
0.861: Z-AUC ([16]; measured here: PEO4 Z-AUC)

O=C(Nc1nc2cccc(-c3ccc(CN4CCS(=O)(=O)CC4)cc3)n2n1)C1CC1
inactive: Z-AUC [16] 0.985
active: Potency [1] 13.2 µM | Potency [17] 8.33 µM | Potency [2] 6.62 µM | Potency [4] 14.8 µM | Potency [5] 16.6 µM | Potency [6] 14.8 µM | Potency [7] 18.7 µM | Potency [8] 16.6 µM | Potency [9] 16.6 µM | Potency [10] 18.7 µM | Potency [15] 13.2 µM | Potency [12] 14.8 µM
0.638: Z-AUC ([16]; measured here: PEO4 Z-AUC)
0.544: Z-AUC [16, 23]
